The source made the active and inactive calls.

Experiment [1] is described as follows: small molecules captured by biotinylated probe aFSTL3 – biochemical, small-molecule microarray, fluorescence 635/667, stem cell growth factor project, primary screen (AID 1064).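 Note: measures binding of the biotinylated anti-FSTL3 antibody to printed compounds.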 The settings on record: higher = more signal.
The nature of experiment [2]: binders from COS7 lysate, DM2A8 probe, primary screen, torsin A project, cell lysate, small-molecule microarray, fluorescence 635/667 (AID 1065). The conditions noted are these: higher = more signal, COS7 lysate expressing mutant human TOR1A.
The nature of experiment [3]: small molecules captured by biotinylated probe aFGF2 – biochemical, small-molecule microarray, fluorescence 635/667, stem cell growth factor project, primary screen (AID 1067).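 Note: measures binding of biotinylated aFGF2 protein to printed compounds on slides; z-score merges feature fluorescence and signal-to-noise across triplicate slides.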 The conditions noted are these: higher = more signal.
Experiment [4] in a line: small molecules captured by biotinylated probe aFGF10 – biochemical, small-molecule microarray, fluorescence 635/667, stem cell growth factor project, primary screen (AID 1071).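 Note: score merges 667 nm spot intensity and signal to noise from triplicate slides.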 The conditions noted are these: higher = more signal.
The target in experiment [5] is Neurogenic locus notch homolog protein 2 (Homo sapiens) (UniProt Q04721). The experiment can be described thus: small molecules binding Notch2 protein – biochemical, small-molecule microarray, 635 nm fluorescence, stem cell growth factors, primary screen (AID 1073). The settings on record: higher = more signal.
Neurogenic locus notch homolog protein 2 (Homo sapiens), sequence (Q04721 whole entry, looked up, canonical isoform): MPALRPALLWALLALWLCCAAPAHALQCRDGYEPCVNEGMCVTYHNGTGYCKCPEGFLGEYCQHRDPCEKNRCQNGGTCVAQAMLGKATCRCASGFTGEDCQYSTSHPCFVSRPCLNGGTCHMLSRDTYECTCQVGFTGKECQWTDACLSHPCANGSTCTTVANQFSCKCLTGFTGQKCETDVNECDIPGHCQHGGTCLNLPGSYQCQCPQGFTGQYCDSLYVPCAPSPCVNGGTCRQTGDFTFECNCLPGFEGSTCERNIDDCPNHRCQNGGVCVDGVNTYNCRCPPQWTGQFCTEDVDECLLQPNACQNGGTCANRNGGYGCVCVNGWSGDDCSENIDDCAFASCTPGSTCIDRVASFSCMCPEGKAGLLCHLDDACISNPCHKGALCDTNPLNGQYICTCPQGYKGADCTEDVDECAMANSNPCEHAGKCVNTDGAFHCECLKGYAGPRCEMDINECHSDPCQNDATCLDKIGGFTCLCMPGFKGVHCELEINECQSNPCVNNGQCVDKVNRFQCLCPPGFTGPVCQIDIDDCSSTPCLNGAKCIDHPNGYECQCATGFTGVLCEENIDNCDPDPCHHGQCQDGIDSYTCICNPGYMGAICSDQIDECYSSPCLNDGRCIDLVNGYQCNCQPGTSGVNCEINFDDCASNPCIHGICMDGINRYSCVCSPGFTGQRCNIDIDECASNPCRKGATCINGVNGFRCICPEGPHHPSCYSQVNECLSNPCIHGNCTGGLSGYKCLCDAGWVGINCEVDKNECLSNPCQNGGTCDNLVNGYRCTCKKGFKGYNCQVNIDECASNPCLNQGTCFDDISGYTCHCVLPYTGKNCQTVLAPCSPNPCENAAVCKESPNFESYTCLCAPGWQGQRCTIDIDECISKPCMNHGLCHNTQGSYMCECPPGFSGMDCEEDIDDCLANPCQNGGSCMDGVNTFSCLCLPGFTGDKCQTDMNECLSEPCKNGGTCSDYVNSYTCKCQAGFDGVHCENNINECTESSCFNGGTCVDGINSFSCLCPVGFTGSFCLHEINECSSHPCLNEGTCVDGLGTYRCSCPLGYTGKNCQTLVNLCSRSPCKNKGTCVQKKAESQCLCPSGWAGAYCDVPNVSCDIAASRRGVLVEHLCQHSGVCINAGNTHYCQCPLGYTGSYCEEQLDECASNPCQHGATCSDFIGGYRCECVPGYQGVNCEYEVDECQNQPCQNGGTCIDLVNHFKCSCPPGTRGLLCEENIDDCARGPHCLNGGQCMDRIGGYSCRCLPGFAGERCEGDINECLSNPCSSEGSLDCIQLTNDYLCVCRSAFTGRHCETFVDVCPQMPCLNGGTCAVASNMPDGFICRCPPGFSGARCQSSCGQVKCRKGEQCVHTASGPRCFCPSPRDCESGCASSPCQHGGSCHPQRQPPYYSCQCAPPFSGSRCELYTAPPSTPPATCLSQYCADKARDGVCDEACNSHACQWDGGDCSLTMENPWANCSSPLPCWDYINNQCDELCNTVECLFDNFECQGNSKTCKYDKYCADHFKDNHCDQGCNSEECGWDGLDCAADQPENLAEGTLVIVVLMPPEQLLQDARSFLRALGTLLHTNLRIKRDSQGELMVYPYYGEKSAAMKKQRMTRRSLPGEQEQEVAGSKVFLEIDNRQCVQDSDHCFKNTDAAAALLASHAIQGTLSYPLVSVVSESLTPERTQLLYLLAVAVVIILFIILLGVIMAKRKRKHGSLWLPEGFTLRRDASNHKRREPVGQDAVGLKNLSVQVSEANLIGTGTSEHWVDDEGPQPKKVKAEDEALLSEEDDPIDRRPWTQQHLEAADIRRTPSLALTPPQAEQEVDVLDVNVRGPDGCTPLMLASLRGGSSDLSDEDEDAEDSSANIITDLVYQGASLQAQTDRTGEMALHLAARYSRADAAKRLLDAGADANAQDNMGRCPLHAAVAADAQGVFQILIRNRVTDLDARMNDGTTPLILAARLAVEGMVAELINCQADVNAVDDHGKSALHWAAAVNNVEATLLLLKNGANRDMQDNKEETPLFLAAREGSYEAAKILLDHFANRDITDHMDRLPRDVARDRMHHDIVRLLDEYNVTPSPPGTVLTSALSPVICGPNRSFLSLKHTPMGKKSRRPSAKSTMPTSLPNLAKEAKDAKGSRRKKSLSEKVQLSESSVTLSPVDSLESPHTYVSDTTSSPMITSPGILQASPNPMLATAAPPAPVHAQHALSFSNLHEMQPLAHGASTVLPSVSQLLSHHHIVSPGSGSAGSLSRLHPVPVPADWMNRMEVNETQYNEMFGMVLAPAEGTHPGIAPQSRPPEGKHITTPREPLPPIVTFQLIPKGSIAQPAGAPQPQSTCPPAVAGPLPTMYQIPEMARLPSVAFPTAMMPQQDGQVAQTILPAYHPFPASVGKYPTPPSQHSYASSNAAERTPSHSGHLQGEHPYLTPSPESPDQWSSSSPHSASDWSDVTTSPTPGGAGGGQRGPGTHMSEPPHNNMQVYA
The target in experiment [6] is Pro-neuregulin-1, membrane-bound isoform (Homo sapiens) (UniProt Q02297). Description: small molecules binding neuregulin-1 protein – biochemical, small-molecule microarray, fluorescence 635/667, psychiatric disease protein project, primary screen (AID 1075).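 Note: score combines 667 nm spot fluorescence with signal to noise.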 The conditions noted are these: NRG1 binding, 635 nm fluorescence, higher = more signal.
For experiment [7], the system named is Neuregulin-1 EGF-like domain. Description: small molecules binding NRG1 EGF domain – biochemical, small-molecule microarray, 635 nm fluorescence, primary screen (AID 1081).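 Note: binding of the protein to compounds printed on small-molecule microarray slides.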 The settings on record: higher = more signal.
Experiment [8] is described as follows: FRG1 expression reporter modulators in myotubes – cell-based, C2C12 myotubes, firefly/Renilla luciferase, luminescence, FRG1 inhibition for FSHD, primary screen (AID 1084). The settings on record: FRG1 promoter luciferase, higher = more signal, called active from +8 up or from −8 down.
Experiment [9] can be described thus: small molecules captured by biotinylated probe aFST – biochemical, small-molecule microarray, fluorescence 635/667, stem cell growth factor project, primary screen (AID 1086).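 Note: score merges 667 nm fluorescence with signal-to-noise of each printed compound spot.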 The settings on record: higher = more signal.
Experiment [10] in a line: binders of probe aHhip on microarray, primary screen, stem cell growth factor project, biochemical, small-molecule microarray, fluorescence 635/667 (AID 1087).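 Note: score merges spot fluorescence at 667nm with spot signal to noise ratio.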 The conditions noted are these: higher = more signal.
Experiment [11] relates to PRMT1 (protein arginine N-methyltransferase 1). The experiment can be described thus: small molecules binding arginine methyltransferase PRMT1 – biochemical, small-molecule microarray, 635 nm fluorescence, primary screen (AID 1088).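 Note: binding of Prmt1 protein to compounds spotted on small-molecule microarray slides.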 The conditions noted are these: higher = more signal.
Experiment [12] can be described thus: growth effects on S. cerevisiae YJM789 – YJM789 clinical isolate, OD600, 24 h, basal, primary screen (AID 1089).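 Note: growth of clinical yeast isolate S. cerevisiae YJM 789 seeded 1000 cells per well; test concentration not given here.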 The settings on record: higher = more signal, called active from +8 up or from −8 down.
The nature of experiment [13]: S. pombe growth modifiers, basal conditions – strain 972, OD600, 24 h, no modulator, primary screen (AID 1090).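 Note: basal condition with compound alone and no growth modifier present; test concentration not given here.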 The settings on record: S. pombe 972 growth, higher = more signal, called active from +8 up or from −8 down.
A short description of experiment [14]: budding yeast growth modifiers under rapamycin – strain BY4716, OD600, 96 h, primary screen (AID 1091). Note: test concentration not given here. The settings on record: S. cerevisiae BY4716 + rapamycin, higher = more signal, called active from +8 up or from −8 down.
Experiment [15] deals with Torsin-1A-interacting protein 2 (Homo sapiens) (UniProt Q8NFQ8). The experiment can be described thus: small molecules binding lysate-expressed LULL1 – cell lysate, human LULL1 lysate, 635/667 nm fluorescence, primary screen (AID 1092).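 Note: probe is lysate of COS7 cells overexpressing human LULL1; score merges per-feature 667 nm fluorescence with signal-to-noise.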 The conditions noted are these: small-molecule microarray, hLULL1 lysate binding, 635 nm fluorescence; higher = more signal.
A short description of experiment [16]: optical density change of DRC41 E. coli – strain DRC41, OD650, 24 h, E. coli filamentation project, primary screen (AID 1093).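 Note: MC1000 strain lacking acrAB efflux and sulA so SOS filamentation is blocked; test concentration not given here.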 The conditions noted are these: E. coli DRC41 growth, higher = more signal, called active from +8 up or from −8 down.
Experiment [17] can be described thus: probe aLefty2 binding to arrayed compounds – biochemical, biotinylated probe, 635/667 nm fluorescence, primary screen (AID 1094).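 Note: score merges spot fluorescence near 667 nm with spot signal-to-noise ratio.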 The conditions noted are these: small-molecule microarray, higher = more signal.
The subject of experiment [18] is Noggin (protein binding on small-molecule microarray). The experiment can be described thus: small molecules binding Noggin protein – biochemical, 635/667 nm fluorescence, primary screen (AID 1095).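 Note: score merges 667 nm feature fluorescence with signal to noise over triplicate slides.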 The conditions noted are these: 635 nm fluorescence, higher = more signal.
For experiment [19], the target named is Neurogenic locus notch homolog protein 3 (Homo sapiens) (UniProt Q9UM47). Description: small molecules binding NOTCH3 protein – biochemical, 635/667 nm fluorescence, primary screen (AID 1096). The settings on record: small-molecule microarray, 635 nm fluorescence, higher = more signal.
Neurogenic locus notch homolog protein 3 (Homo sapiens), sequence (Q9UM47 whole entry, looked up): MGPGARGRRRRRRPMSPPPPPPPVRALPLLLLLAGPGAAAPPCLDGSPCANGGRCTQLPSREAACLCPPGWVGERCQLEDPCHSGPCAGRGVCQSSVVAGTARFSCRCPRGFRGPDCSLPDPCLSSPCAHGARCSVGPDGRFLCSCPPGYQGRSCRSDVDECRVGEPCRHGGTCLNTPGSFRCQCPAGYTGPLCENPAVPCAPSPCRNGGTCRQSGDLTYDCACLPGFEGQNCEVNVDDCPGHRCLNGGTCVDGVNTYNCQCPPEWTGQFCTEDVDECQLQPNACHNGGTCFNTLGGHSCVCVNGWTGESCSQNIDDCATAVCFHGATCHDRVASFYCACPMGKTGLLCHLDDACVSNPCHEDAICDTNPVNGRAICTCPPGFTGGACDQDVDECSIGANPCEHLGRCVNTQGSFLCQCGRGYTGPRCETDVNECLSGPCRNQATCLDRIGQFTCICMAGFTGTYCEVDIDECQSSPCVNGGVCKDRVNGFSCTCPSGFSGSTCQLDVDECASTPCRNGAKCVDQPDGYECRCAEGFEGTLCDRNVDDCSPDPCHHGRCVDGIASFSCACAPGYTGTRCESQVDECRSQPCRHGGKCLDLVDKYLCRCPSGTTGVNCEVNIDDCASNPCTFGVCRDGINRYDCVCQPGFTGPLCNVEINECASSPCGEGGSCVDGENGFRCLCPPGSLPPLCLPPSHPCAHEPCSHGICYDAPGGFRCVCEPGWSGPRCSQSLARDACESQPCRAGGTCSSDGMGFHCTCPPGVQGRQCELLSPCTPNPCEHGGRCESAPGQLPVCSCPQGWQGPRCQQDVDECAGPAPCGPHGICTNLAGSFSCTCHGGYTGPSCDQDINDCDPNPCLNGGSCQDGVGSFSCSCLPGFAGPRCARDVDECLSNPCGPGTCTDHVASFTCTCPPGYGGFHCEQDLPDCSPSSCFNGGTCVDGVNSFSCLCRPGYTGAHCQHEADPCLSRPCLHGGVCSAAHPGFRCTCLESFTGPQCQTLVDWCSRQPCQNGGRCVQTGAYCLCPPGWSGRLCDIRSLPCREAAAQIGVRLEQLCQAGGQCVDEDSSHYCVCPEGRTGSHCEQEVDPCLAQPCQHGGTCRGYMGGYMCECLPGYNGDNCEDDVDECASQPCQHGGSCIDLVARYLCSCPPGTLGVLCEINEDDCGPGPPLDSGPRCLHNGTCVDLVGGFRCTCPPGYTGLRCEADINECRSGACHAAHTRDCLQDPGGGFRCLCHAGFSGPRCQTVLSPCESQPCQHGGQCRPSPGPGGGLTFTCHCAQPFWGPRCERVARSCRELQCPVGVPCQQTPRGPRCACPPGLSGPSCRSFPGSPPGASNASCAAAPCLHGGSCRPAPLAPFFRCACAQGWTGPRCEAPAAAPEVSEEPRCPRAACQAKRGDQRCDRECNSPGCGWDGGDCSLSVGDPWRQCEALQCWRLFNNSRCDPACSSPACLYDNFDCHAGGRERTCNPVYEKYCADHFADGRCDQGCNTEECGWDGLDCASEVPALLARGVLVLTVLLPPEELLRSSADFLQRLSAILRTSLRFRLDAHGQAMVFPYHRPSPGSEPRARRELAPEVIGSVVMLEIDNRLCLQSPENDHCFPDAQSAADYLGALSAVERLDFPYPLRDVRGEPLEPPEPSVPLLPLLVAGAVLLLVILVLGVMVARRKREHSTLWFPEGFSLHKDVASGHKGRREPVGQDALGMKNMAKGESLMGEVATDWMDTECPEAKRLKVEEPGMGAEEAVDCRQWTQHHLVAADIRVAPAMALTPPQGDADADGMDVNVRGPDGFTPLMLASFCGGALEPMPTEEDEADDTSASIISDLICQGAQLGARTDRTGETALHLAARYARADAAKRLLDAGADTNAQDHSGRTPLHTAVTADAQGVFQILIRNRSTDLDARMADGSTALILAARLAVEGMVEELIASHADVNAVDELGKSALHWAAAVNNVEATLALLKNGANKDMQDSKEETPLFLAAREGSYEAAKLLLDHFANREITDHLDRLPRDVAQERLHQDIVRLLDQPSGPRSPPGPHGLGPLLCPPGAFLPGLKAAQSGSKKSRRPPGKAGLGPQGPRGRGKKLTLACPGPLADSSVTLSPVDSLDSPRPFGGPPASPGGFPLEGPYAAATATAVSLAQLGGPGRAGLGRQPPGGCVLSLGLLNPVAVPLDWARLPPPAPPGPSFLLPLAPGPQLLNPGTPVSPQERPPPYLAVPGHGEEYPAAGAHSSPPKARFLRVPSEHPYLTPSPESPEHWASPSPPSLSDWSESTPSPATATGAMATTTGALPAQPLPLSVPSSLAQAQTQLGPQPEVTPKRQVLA
Experiment [20] is described as follows: probe aEGFR binding to arrayed compounds – biochemical, biotinylated probe, 635/667 nm fluorescence, primary screen (AID 1097).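 Note: probe is a biotinylated anti-EGFR antibody binding compounds printed on slides; score combines fluorescence near 667 nm and signal to noise of each spot.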 The settings on record: small-molecule microarray, higher = more signal.

In the case of `NC(=O)NCC#Cc1ccc2c(c1)[C@]1(C(=O)N2)[C@H](C(=O)O)[C@H]2C(=O)O[C@H](c3ccccc3)[C@H](c3ccccc3)N2[C@@H]1c1ccc(O)cc1`, the composite z-score in experiment [1] was 2.62; in experiment [2], -0.0893; in experiment [3], -0.0098; in experiment [4], -0.135; in experiment [5] it was 0.053; in experiment [6], 0.441. Also, the composite z-score in experiment [7] was -0.293; in [9] it was 1.83; in experiment [10] it was 0.182; in experiment [11], 0.167; in experiment [15], 0.68; in experiment [17], 0.883. Besides, the values for the composite z-score in experiment [18], in experiment [19] and in experiment [20] were 0.758, 0.767 and 0.0156, respectively. The z-score in experiment [8] was 1.5 (inactive); in [12] it was 0.0288 (inactive); in [13], -0.856 (inactive); in experiment [14], -0.483 (inactive); in [16], -1.16 (inactive).
For `CC[C@@H]1C=C(C(=O)O)[C@H](c2ccc(C)cc2)N1S(=O)(=O)c1ccc(C)cc1`, the composite z-score in [1] was -0.139; in [2], 0.719; in experiment [3], -0.0246; in [4], -0.256; in [5], 1.1; in experiment [6], 0.929. Moreover, the composite z-score in experiment [7] was 1.29; in experiment [9] it was 0.593; in [10], 0.126; in experiment [11], 0.805; in experiment [15], 2.9; in experiment [17], -0.0654. Besides, the composite z-score in experiment [18] was 0.634; in experiment [19], 0.939; in [20] it was -0.0557. Moreover, the z-score in experiment [8] is -0.143 (inactive); in [12], -1.23 (inactive); in experiment [13], 0.992 (inactive); in [14] it was -0.564 (inactive); in [16] it was -0.552 (inactive).
For the compound `O=C1O[C@@H](c2ccccc2)[C@@H](c2ccccc2)N2[C@@H](c3ccccc3OCCO)[C@]3(C(=O)Nc4ccc(C#CC5(O)CCCCCC5)cc43)[C@@H](C(=O)N3CCN(c4ncccn4)CC3)[C@H]12`, the composite z-score in experiment [1] was -0.002; in [2] it was 0.432; in [3] it was 0.0182; in [4] it was 0.92; in experiment [5], -0.116; in experiment [6], 0.893. The composite z-score in experiment [7] was 1.2; in experiment [9] it was -0.0815; in [10] it was -0.137; in experiment [11] it was 1.55; in experiment [15] it was 2.9; in experiment [17], -0.122. Moreover, the results for the composite z-score in [18], in [19] and in experiment [20] were 0.662, 0.821 and -0.0542, respectively. Besides, the z-score was -2.4 (inactive) in experiment [8]; 3.08 (inactive) in experiment [12]; 0.961 (inactive) in [13]; 7.62 (inactive) in experiment [14]; 1.21 (inactive) in experiment [16].
Consider `CS(=O)(=O)CCOC(=O)C1=CC(CCCO)=CC(C2CC2)N(Cc2cc3c(cc2Br)OCO3)C=C1C(=O)OCCS(C)(=O)=O` (stereo not given), for which the composite z-score in [1] is -0.0672; in experiment [2], 0.702; in experiment [3], -0.0752; in experiment [4] it was 0.142; in experiment [5], 0.6; in experiment [6] it was 1.88. For the same compound, the composite z-score was 1.2 in [7]; 0.114 in experiment [9]; -0.0754 in experiment [10]; 1.37 in experiment [11]; 1.84 in experiment [15]; 0.0723 in experiment [17]. The composite z-score in experiment [18] is 0.39; in [19], 0.533; in [20], 0.0423. Besides, the z-score in experiment [8] is -0.517 (inactive); in [12], -0.955 (inactive); in experiment [13] it was -1.87 (inactive); in [14] it was -1.32 (inactive); in [16], 0.102 (inactive).
With `O=C1NC(=O)C2C1C=CC(C(O)C=Cc1ccc([N+](=O)[O-])cc1)N2Nc1ccc(Cl)cc1Cl` (stereo not given), the composite z-score was determined as 1.03 in experiment [1]; 0.723 in experiment [2]; 0.136 in experiment [3]; 0.797 in experiment [4]; 1.69 in experiment [5]; 1.87 in experiment [6]. Moreover, the composite z-score in experiment [7] was 1.12; in [9], 0.939; in [10], 0.206; in [11], 0.782; in experiment [15] it was 2.47; in experiment [17] it was 0.729. The composite z-score in [18] was -0.518; in experiment [19], 1.11; in experiment [20], 0.285. Also, the z-score was 0.0592 (inactive) in experiment [8]; -0.17 (inactive) in [12]; -1.23 (inactive) in experiment [13]; -0.103 (inactive) in experiment [14]; -2.27 (inactive) in experiment [16].

The values above are taken from PubChem BioAssay.
